Rows were chosen to be rich in hits. Some 7.3% of all compounds tested hit in one or more screens of this group.
Vaccinia mCherry = inhibitors of vaccinia virus infection (mCherry reporter signal); Vaccinia virus mCherry reporter infection, fluorescence; Potency, µM (titrated, usually from 36.5 µM), for inactives: at the top dose activity change, negative = inhibition, usual class: inhibitors; 310,000 tested, 0.63% active; AID 720579; calls by dose curve; tested in A549 cells; note: potency is the fitted concentration of half-maximal effect; nearly all actives have a fitted effect of over 35% in size
FMDV antiviral = foot and mouth disease virus antiviral activity. Potency, µM (doses to about 57.9 µM), without a hit: top-dose activity change, negative = inhibition, most hits filed as inhibitors. 410,000 tested, 1.2% active. AID 1159524. FMDV antiviral cell-based qHTS; calls by dose curve; tested in HEK293T cells; note: read-out not given here; potency is the fitted concentration of half-maximal effect; nearly all actives have a fitted effect of over 45% in size
HCV inh = inhibitors of hepatitis C virus infection. Potency, µM (top dose mostly 41.8 µM), for inactives: at the highest dose activity change, negative = inhibition, usual class: inhibitors. Huh7.5.1 HCVcc-Cre infection, luciferase reporter, 44 h. AID 651820. 340,000 tested, 3.4% active; active = well fitted inhibition curve with a large enough effect; inconclusive = small, poorly fitted or top-dose-only effect, or another doubt; inactive = no such curve, though single readings can be large or run the other way; note: potency is the fitted concentration of half-maximal effect
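Cells (1,000/well) were plated 4 h before compound, then infected with HCVcc-Cre virus (~0.5 moi). After 44 h further culture, infection was read as luciferase luminescence following a 15 min substrate incubation at room temperature.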
Vaccinia Venus = vaccinia inhibition (Venus reporter) | Vaccinia virus Venus reporter expression, fluorescence | Potency, µM (doses to about 36.5 µM), for the others: at the top dose activity change, negative = inhibition, usual class: inhibitors | 330,000 tested, 0.46% active | AID 720580; calls by dose curve; tested in A549 cells; note: potency is the fitted concentration of half-maximal effect; nearly all actives have a fitted effect of over 30% in size
HCMV antiviral = blocks human cytomegalovirus replication | HFF cells, HCMV-luciferase reporter, 72 h; hits give low values | activity change, negative = inhibition, % at 57.5 µM | 410,000 tested, 4.5% active | AID 1259415; in the data active = activity change below about -60%; inconclusive = no clear call, values can overlap the other calls; inactive = above about -39%
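After 16 h attachment at 37C, HFF cells received test compound and HCMV-luciferase (1 PFU/cell); reporter luminescence read 72 h later, data normalized against buffer-only and known inhibitor Salinomycin.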
* = called active by the depositor; i = inactive; ? = inconclusive; . = not tested or not shown; [ ] = remark or other dose. % is set by controls: 0 for no effect and ±100 for the full control effect.

SMILES | Vaccinia mCherry | FMDV antiviral | HCV inh | Vaccinia Venus | HCMV antiviral
Cc1ccc2nc3c(cc2c1)CN(Cc1ccco1)C(=NCC1CCCO1)S3 (configuration not stated) | -4% | -11% | -11% | -14% | -70*
Cc1ccc(NC(=O)C2CCN(S(=O)(=O)c3ccc4c(c3)CCCN4C(=O)C3CCC3)CC2)cc1 | -14% | -27% | . | -16% | -4
CN(Cc1ccccc1)C(=O)c1c[nH]c2ccc(S(=O)(=O)Nc3ccccc3F)cc2c1=O | -2% | 13% | . | -12% | -2
CC(C)(C)c1cc[n+](C2=C([O-])c3ccccc3C(=O)/C2=N\S(=O)(=O)c2ccccc2)cc1 | -17% | ? | -3% | -21% | -4
C=CCOc1cccc(C(=O)/C=C2/C(=O)Nc3ccccc32)c1 | . | 28µM* | ? | . | -6
CC1CCCCN1C(=O)COC(=O)/C=C/c1ccc2ccccc2n1 (configuration not stated) | ? | 51% | -23% | ? | -84*
CCNC(=O)c1sc2ncnc(NCCCN3CCOCC3)c2c1C | 0% | -4% | . | 14% | .
COc1ccc(C(=O)/C=C2\Sc3ccccc3N2C)cc1 | -25% | -5% | 10µM* | -8% | 127
CCn1cc(C(=O)NCc2ccc(Cl)cc2)c(=O)c2cc(S(=O)(=O)N(C)C3CCCCC3)ccc21 | -4% | 10% | . | ? | -3
CC(C)(C)Cc1c(-c2ccc(F)cc2)nc2ccc(Br)cn12 | -16% | -28% | . | -15% | -76*
COc1cc(C(C)=NNC(=O)c2ccncc2)ccc1O | -12% | 4% | -1% | -4% | -101*
Cc1cc(C(=O)CSc2ccc(F)cc2)cc(C)c1O | ? | 43% | ? | -23% | 4
Cc1c(C(=O)Nc2ccc(F)c(Cl)c2)sc2nc3n(c(=O)c12)CCC3 | -19% | 5% | . | -20% | 50
CC1CN(CCC(=O)N2CCCC(C(=O)c3nccn3C)C2)Cc2cc(Cl)ccc2O1 (configuration not stated) | -17% | -9% | . | -6% | .
O=C(Nc1ccc(N2CCCCC2)cc1)c1ccc2ccccc2n1 | . | -7% | 10µM* | . | 12
NC(=O)CC(NC(=O)Cc1ccc(Br)cc1)c1ccc(N2CCC(Cc3ccccc3)CC2)c([N+](=O)[O-])c1 (configuration not stated) | ? | ? | -1% | 11µM* | -15
C=C1C=C(C(F)F)n2ncc(C(=O)NCCc3ccc(Cl)cc3)c2N1 | 9% | . | . | -8% | .
CCCN1CCC(=O)N([C@H](CSc2ccccc2)c2ccccc2)CC1 | i | 62% | -17% | -5% | -102*
O=C(NCc1ccco1)c1ccc(Cn2c(=O)c3ccccc3n(Cc3ccc(Cl)cc3)c2=O)cc1 | . | -3% | 11µM* | . | -14
Cc1ccc2nc(NC(=O)c3ccccn3)sc2c1 | 22µM* | 8.9µM* | ? | ? | -98*
COc1cc(CNC(C)(C)CO)cc(Br)c1OCc1ccccc1 | -13% | -14% | -19% | -12% | -32
C[C@@H]1CN([C@@H](C)CO)C(=O)CCCn2cc(nn2)CO[C@H]1CN(C)C(=O)Nc1ccc(C(F)(F)F)cc1 | . | . | . | . | 9
CC(=O)NC(CC(=O)Nc1nc(-c2ccc(N(C)S(C)(=O)=O)cc2)cs1)c1ccccc1 (configuration not stated) | ? | -24% | 11µM* | 1% | 0
Cn1c(SCC(=O)N2CCN(c3ccccc3)CC2)nnc1-c1ccncc1 | . | 0% | 14% | -8% | 53
COc1ccc(/C=C2/CCC(CN3CCOCC3)C2=O)cc1 (configuration not stated) | i | 18µM* | 5µM* | 5% | -98*
SMILES | Vaccinia mCherry | FMDV antiviral | HCV inh | Vaccinia Venus | HCMV antiviral
c1ccc(CCNc2nc(-c3ccccn3)nc3ccccc23)cc1 | -23% | ? | 2.8µM* | -16% | -103*
CCCCN1CC(COCc2ccccc2)Oc2cccc(Oc3ccc(F)cc3OC)c2S1(=O)=O (configuration not stated) | . | . | . | . | -10
CCCCOP(=O)(c1ccc(N(C)C)cc1)C(O)c1c(Cl)cccc1Cl (configuration not stated) | -19% | 71% | 3% | -11% | -76*
O=C(Nc1ncccn1)c1cc(-c2ccc(F)cc2)nc2ccccc12 | -20% | 32µM* | -7% | -11% | -31
O=C(NCc1cccnc1)c1cccc(F)c1 | . | ? | -9% | -4% | 29
CCCCCNC(=O)C(C1CC1)n1c(=O)c(-c2ccccc2)nc2ccccc21 (configuration not stated) | ? | 0% | . | -26% | -69*
COc1cc(NC(=O)c2cc(C)nc3c2c(C)nn3-c2ccccc2Cl)cc(OC)c1 | -8% | ? | . | 3% | -66*
COc1ccc(-c2n[nH]c(C(F)(F)F)c2-c2cc3ccccc3o2)c(O)c1 | ? | ? | 11µM* | ? | -3
Cc1ccc(OC(=O)N(C)C[C@H]2OCc3cn(nn3)CCCC(=O)N([C@@H](C)CO)C[C@@H]2C)cc1 | . | . | . | . | 4
Nc1nc(CCl)nc(Nc2ccc3ccccc3c2)n1 | ? | -26% | 0.89µM* | ? | -93*
CN(c1ccccc1)S(=O)(=O)c1cccc(NC(=O)C2CC(=O)N(Cc3ccccc3)C2)c1 (configuration not stated) | . | ? | 13µM* | . | -28
OCCN1CCN(c2ncnc3c2ncn3[C@H]2CN(Cc3ccc(F)cc3)C[C@@H](CO)O2)CC1 | -16% | -4% | . | 0% | -10
COc1ccc(Nc2ccncc2[N+](=O)[O-])cc1 | -25% | -14% | 12% | -12% | -71*
Cc1cccc(NC(=O)Cn2c(=O)n(CCCS(=O)(=O)C3CCCCC3)c(=O)c3ccccc32)c1 | -10% | -7% | . | -5% | -8
CN1C(=O)C(C)(C(Nc2ccccc2)c2ccccc2)c2ccccc21 (configuration not stated) | . | . | . | . | 20
CCCSCCCNC(=O)C1CCN(C(=O)c2cnn(-c3ccccc3)c2-n2cccc2)CC1 | -5% | -26% | . | -11% | 1
C=CCc1ccc(OCC(O)CN2CCN(c3ccccc3)CC2)c(OC)c1 (configuration not stated) | . | 1% | -30% | . | -62*
Cc1ccc(-c2onc(C)c2C)cc1S(=O)(=O)NCc1cccs1 | i | 31% | . | -29% | -38
Cc1ccc(NC(=O)N2CCc3cc(S(=O)(=O)N4CCC(C)CC4)ccc32)cc1 | -13% | -12% | . | -13% | -29
Cc1cccc(-n2c(-c3ccco3)nc3c(cnn3-c3ccc(F)cc3)c2=O)c1 | -25% | 0% | . | -7% | -65*
O=C(N1CCOCC1)N1CCN(CC(O)COc2ccc3ccccc3c2)CC1 (configuration not stated) | . | 0% | -5% | -8% | 41
CCOc1ccc(Oc2nc(Nc3ccc(C)cc3)nc(N(C)C)n2)nn1 | -22% | ? | 11µM* | -28% | -20
O=C(COc1ccc(Br)cc1CO)Nc1ccccc1 | . | 28% | 16µM* | . | 24
COc1ccc(S(=O)(=O)NCc2ccncc2)cc1NC(=O)c1ccccc1C | -13% | 13% | 16% | -2% | -26
